# Wnt act: Wnt/beta-catenin pathway activation; Wnt/beta-catenin reporter cell assay, activator, plate reader; activation, % at 9.35 µM; actives 1.2% (n = 300,000); AID 743398; in the data active = activation above about 30%, passing the limit was not always enough;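 also: 0% = neutral control wells and 100% = positive control wells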
# MITF act: activators of MITF-driven TRPM1 promoter activity in SK-MEL-5 cells. AID 588334. activation, % at 12.5 µM. SK-MEL-5 TRPM1-promoter luciferase, 24 h; % of positive control, neutral wells = 0. actives 0.75% (n = 300,000);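 active = mean activation of at least 80% with every replicate also reaching 80%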;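 also: 0% = neutral control wells and 100% = parthenolide positive control wells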
# GAA850 FXN act: activators of GAA850 frataxin (FXN) promoter; actives 0.56% (n = 360,000); AID 540364; HEK293 lucGAA850 FXN promoter luciferase reporter, 24 h; percent of 10 µM SAHA response; activation, % at 6 µM;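 active = activation above the average of all compounds screened plus 3 SD, cutoff fixed separately per campaign, cut at about 7.5% in these data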;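 also: 0% = DMSO wells and 100% = 10 µM SAHA wells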
# AHR act: human AHR activation | AID 2796 | P35869 | AHR-responsive luciferase reporter cells, luminescence | actives 2.5% (n = 320,000) | activation, % at 5 µM; in the data active = activation above about 47%;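 also: 0% = vehicle wells and 100% = reference agonist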
# esBAF inh: SWI/SNF esBAF complex inhibition. mouse ES cells, Bmi1-luciferase knock-in reporter, 24 h; 100% = twice the neutral-well signal. reporter increase, % at 12.5 µM. actives 2% (n = 350,000); in the data active = activation above about 40%;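 also: 0% = median of the plate's neutral control wells and 100% = double that signal; a rise in the Bmi1 reporter signal indicates esBAF inhibition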
# * marks the source's active call; other numbers are inactive results; ? = inconclusive; / = no result shown. The list is not random: actives were taken first. Their share in the collection is about 4.2%.
SMILES,Wnt act,MITF act,GAA850 FXN act,AHR act,esBAF inh
CC(=O)c1ccc(NC(=O)CCc2nnc3ccc(N4CCC5(CC4)OCCO5)nn23)cc1,13,31,5,4,54*
CC(=O)Oc1oc(-c2ccccc2)nc1C=Nc1ccccc1,/,-10,0,4,/
Cc1ccc(C(=O)Nc2ccc(C(=O)/C=C/c3cccs3)cc2)cc1,9,/,5,6,69*
COc1ccc(-c2csc(Nc3ccc(C)cn3)n2)cc1,13,53,3,14,/
CCCNC(=O)c1cc(-c2ccc(OC)cc2)on1,/,41,5,1,4
COc1cccc(C(=O)Nc2nc(C)cs2)c1,44*,38,-1,5,0
O=C(Nc1ccnc(-c2ccncc2)n1)C1CC1,1,10,2,52*,1
O=c1[nH]c(SCc2nc3ccccc3c(=O)n2-c2ccccc2)nc2ccccc12,/,-9,-2,55*,/
Cc1ccc2c(c1)sc[n+]2Cc1ccccc1,28,69,10*,22,54*
CC1CCc2c(sc(NC(=O)c3ccc(Cn4cc([N+](=O)[O-])cn4)o3)c2C#N)C1 (stereo not given),1,6,0,31,23
C[C@H]1CN([C@@H](C)CO)C(=O)c2cc(NC(=O)c3ccncc3)ccc2O[C@H]1CN(C)C(=O)Nc1cccc2ccccc12,/,/,/,/,0
CCC(=O)N(C)C[C@@H]1Oc2cc(C#CCC3CCCC3)ccc2S(=O)(=O)N([C@H](C)CO)C[C@@H]1C,/,/,/,/,-1
CCCc1cc2c(=O)c(-c3ccc4c(c3)OCCO4)coc2cc1OC(=O)c1ccco1,/,84*,3,3,81*
Fc1ccc(Nc2nc(-c3ccncc3)nc3ccccc23)cc1,/,10,2,52*,/
Cc1ccccc1-c1nnc(-c2ccccc2)o1,/,41,3,30,43*
O=C(Nc1cccc(Cl)c1)N[C@@H]1CC[C@H](CCNC(=O)C2CCOCC2)O[C@@H]1CO,/,/,/,/,4
C/C=C/c1ccc2c(c1)O[C@@H](CN(C)C(=O)Cc1ccncc1)[C@@H](C)CN([C@@H](C)CO)S2(=O)=O,/,/,/,/,-4
COc1ccccc1NC(=O)N[C@@H]1CC[C@@H](CCn2cc(-c3cccnc3)nn2)O[C@H]1CO,/,/,/,/,1
C[C@@H]1CN([C@H](C)CO)C(=O)Cc2cc(NC(=O)Nc3ccc4c(c3)OCO4)ccc2O[C@@H]1CN(C)S(=O)(=O)c1cn(C)cn1,/,/,/,/,3
CC(=O)Nc1cccc(-n2nnc(SCC(=O)c3ccccc3)n2)c1,60*,/,3,7,36
N#C[C@@H]1[C@@H](c2ccc(-c3ccccc3F)cc2)[C@H](CO)N1C(=O)c1ccccn1,/,/,/,/,-6
Nc1nc(SCC(=O)N2CCc3ccccc3C2)[nH]c(=O)c1-c1ccccc1,11,4,2,-1,56*
CCCC#Cc1cnc2c(c1)C(=O)N([C@@H](C)CO)C[C@@H](C)[C@H](CN(C)C(=O)c1ccc(F)cc1)O2,/,/,/,/,4
COc1cc(/C=C/[N+](=O)[O-])ccc1OC(=O)/C=C/c1ccc(F)cc1,-2,/,8.7*,0,-2
COc1ccc(-c2[nH]c(-c3ccc(C)cc3)nc2SCC(=O)Nc2nccs2)cc1,-2,-14,-1,55*,/
SMILES,Wnt act,MITF act,GAA850 FXN act,AHR act,esBAF inh
CN1c2ccc(-c3cccc(F)c3)cc2[C@@H]2[C@@H](CCN2C(=O)C2CCCC2)[C@@H]1CO,/,/,/,/,2
CC(C)NC(=O)C1C(c2ccc(C(F)(F)F)cc2)=Nc2ccccc2N1C(=O)c1ccccc1 (stereo not given),45*,/,/,/,/
C[C@@H]1CN([C@H](C)CO)C(=O)c2cc(NC(=O)c3ccncc3)ccc2O[C@@H]1CN(C)Cc1ccccc1,/,/,/,/,-5
COc1cc2c(C)nc3c(c(C)nn3-c3ccccc3)c2cc1OC,-2,14,0,21,-19
COc1ccc(NC(=O)N(C)C[C@H]2Oc3c(NC(=O)Nc4ccc(C(F)(F)F)cc4)cccc3C(=O)N([C@H](C)CO)C[C@H]2C)cc1,/,/,/,/,-2
COc1cccc(NC(=O)Cc2ccccc2)c1,?,69,0,13,64*
COC(=O)c1ccc(NC(=O)C(=O)NCC2CCCO2)cc1 (stereo not given),14,14,4,5,45*
C[C@@H]1CCCCO[C@@H](CN(C)C(=O)c2ccccc2)[C@@H](C)CN([C@@H](C)CO)C(=O)c2cc(NS(=O)(=O)c3ccc(Cl)cc3)ccc2O1,/,/,/,/,-4
O=C(OCc1nc2ccccc2s1)c1cnccn1,/,42,1,13,55*
CN(C(=O)C1CCC(=O)N(Cc2cccc(F)c2)C1)C1CCCCC1 (stereo not given),44*,98*,3,8,97*
COc1ccc2cc(-c3ccccc3F)ncc2c1,38*,66,5,6,-13
COc1cc([N+](=O)[O-])ccc1NC(=S)NNC(=O)c1ccc2c(c1)OCO2,-1,-10,-1,39,/
C[C@@H]1CCCCO[C@H](CN(C)C(=O)C2CCCCC2)[C@@H](C)CN([C@@H](C)CO)C(=O)c2cc(NC(=O)c3ccccc3)ccc2O1,/,/,/,/,4
Cc1cccc(NC(=O)COc2ccc(Br)cc2/C=N/O)c1,15,122*,5,19,/
C[C@@H]1CCCCO[C@H](CN(C)CC2CC2)[C@H](C)CN([C@@H](C)CO)C(=O)c2cc(NS(=O)(=O)c3ccccc3)ccc2O1,/,/,/,/,-6
CC1CCCCN1C(=O)c1cc(-c2ccc3c(c2)OCO3)on1 (stereo not given),36*,139*,5,42,31
CN1CCN(C(=O)C[C@H]2CC[C@H]3[C@@H](COC[C@H](O)CN3C(=O)c3ccccc3F)O2)CC1,/,/,/,/,1
O=C(C[C@H]1CC[C@@H]2[C@H](COC[C@@H](O)CN2C(=O)Nc2cccc(Cl)c2)O1)NCc1ccccc1F,/,/,/,/,5
O=C(/C=C(\Nc1cccc(Cl)c1F)c1ccccc1)c1ccccc1,47*,/,/,/,/
CCCn1nnc(NC(=O)c2ccc(-c3ccccc3)cc2)n1,29,92*,-2,3,41*
CC(=O)N(C(C)=O)c1nc(-c2ccccc2)cn1/N=C/c1cccc([N+](=O)[O-])c1,1,/,-1,49*,/
C[C@H]1CCCCO[C@H](CN(C)Cc2ccccc2)[C@@H](C)CN([C@@H](C)CO)C(=O)c2cc(NC(=O)C3CCCCC3)ccc2O1,/,/,/,/,7
CN1C(=O)/C(=C2\SC(N3CCCCCC3)=NC2=O)c2ccccc21,/,/,7,19,46*
COc1ccc2[nH]c3c(N4CCc5ccccc5C4)ncnc3c2c1,14,/,0,58*,/
O=C(CCCCCNC(=O)c1ccccc1)N=Nc1c(O)[nH]c2c(Br)cc(Br)cc12,/,/,/,4,/
SMILES,Wnt act,MITF act,GAA850 FXN act,AHR act,esBAF inh
Cc1[nH]c2ccccc2c1/C=N\NC(=O)CNc1ccc2c(c1)OCO2,2,-8,0,68*,11
Cc1ccccc1Cn1nnc(-c2cccc(C(=O)O)c2)n1,39*,-1,1,4,15
Cc1c(C)c2c(C)nn(-c3ccccc3)c2[nH]c1=O,/,/,0,96*,5
CCCCOc1ncnc2c1[nH]c1ccccc12,/,-2,2,50*,-2
Cc1nnc(C)n1/N=C/c1ccccn1,/,3,1,-1,/
Cc1noc(C)c1COC(=O)c1cc(C)n(-c2ccccc2)c1C,/,/,1,1,80*
Cc1nc(N)sc1-c1csc(Nc2ccccn2)n1,-1,0,2,/,34

# Screens deposited in PubChem by several laboratories.
